# Compounds with a hit are over-represented: about 2.4% of the library has one in this group of screens.
# M1 ag = agonists of human M1 muscarinic receptor; 360,000 tested, 0.33% active; activation, % at 3 µM; CHO-K1 hM1, Fluo-8 calcium fluorescence, agonist mode; 0% DMSO, 100% acetylcholine EC100; P11229; AID 588814;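 active = activation above the run's mean compound activation plus 3 SD, cut at about 16% in these data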;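 also: peak over basal fluorescence ratio within a 140 s kinetic read after compound addition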
# Target sequence (P11229 whole entry, looked up): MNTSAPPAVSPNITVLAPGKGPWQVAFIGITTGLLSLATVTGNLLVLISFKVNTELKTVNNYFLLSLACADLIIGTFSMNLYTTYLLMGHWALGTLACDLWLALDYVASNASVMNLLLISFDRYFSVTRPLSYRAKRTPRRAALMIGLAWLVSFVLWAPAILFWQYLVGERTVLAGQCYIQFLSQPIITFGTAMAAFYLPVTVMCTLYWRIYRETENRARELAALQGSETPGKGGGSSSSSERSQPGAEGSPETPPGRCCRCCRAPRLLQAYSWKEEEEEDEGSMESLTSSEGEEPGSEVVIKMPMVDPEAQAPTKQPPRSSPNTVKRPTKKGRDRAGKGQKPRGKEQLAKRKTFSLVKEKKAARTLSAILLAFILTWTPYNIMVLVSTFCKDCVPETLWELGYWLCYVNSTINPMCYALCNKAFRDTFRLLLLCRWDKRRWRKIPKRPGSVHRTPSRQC
# CHRM1 PAM = potentiates human M1 receptor response to acetylcholine; CHO-K1 hM1, Fluo-8 calcium fluorescence, ACh EC20; 0% = ACh EC20, 100% = maximal ACh; 360,000 tested, 0.088% active; AID 588819; activation, % at 3 µM; in the data active = activation above about 19%, passing the limit was not always enough
# CHO-K1 Ca ag = M1 agonist counterscreen hit in parental CHO-K1 cells; Fluo-8 calcium fluorescence; scaled to maximal ATP response, vehicle zero; activation, % at 3 µM; 360,000 tested, 0.48% active; AID 602248; in the data active = activation above about 15%;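 also: untransfected CHO-K1 host cells lacking M1 receptor as counterscreen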
# CHRM1 antagonist = antagonists of human M1 muscarinic receptor | P11229 | CHO-K1 hM1, Fluo-8 calcium fluorescence, ACh EC80 antagonist | inhibition, % at 3 µM | 360,000 tested, 1.3% active | AID 588852;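 active = percent inhibition above its own plate's cutoff, namely the mean of that plate's compound wells plus 3 SD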;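 also: peak over basal fluorescence ratio during 140 s after agonist addition; 0% = ACh EC80 plus DMSO and 100% = DMSO alone without agonist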
# CHO-K1 Ca PAM = counter-screen for M1 PAMs: effect in parental CHO-K1 cells | 360,000 tested, 0.02% active | ATP EC20, Fluo-8 calcium fluorescence; 0% at ATP EC20, 100% at ATP max | activation, % at 3 µM;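 active = activation above the run cutoff, the mean activation of all test compounds plus 3 SD, cut at about 40% in these data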;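 also: peak over basal fluorescence ratio in a 140 s read after ATP addition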
# CHO-K1 Ca antag = counter-screen for M1 antagonists: effect in parental CHO-K1 cells. AID 602250. ATP-induced calcium, Fluo-8 fluorescence. 360,000 tested, 0.6% active. inhibition, % at 3 µM;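 active = inhibition above a per-plate cutoff, the plate's mean sample inhibition plus 3 SD, cut at about 24% in these data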;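 also: 0% = DMSO plus EC80 ATP and 100% = DMSO alone without ATP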
# An asterisk follows results filed as active; x = no result shown.
SMILES,M1 ag,CHRM1 PAM,CHO-K1 Ca ag,CHRM1 antagonist,CHO-K1 Ca PAM,CHO-K1 Ca antag
CCN(CC)S(=O)(=O)c1cc(NC(=O)CNc2cccc(S(=O)(=O)N3CCCC3)c2)ccc1C,-1,-6,7,29*,-4,19
CCOc1cccc(=O)c2c(C)n(Cc3ccccc3)c(C)c12,-6,-3,23*,2,3,13
CCOC(=O)c1[nH]c2ccc(OC)cc2c1NC(=O)CN1CCc2ccccc2C1,-2,-9,4,23*,4,17
O=C(Nc1ccn(CCCN2CCN(Cc3cccc4ccccc34)CC2)c(=O)n1)OCc1ccccc1,-3,-24,4,30*,12,-1
Fc1ccc(N2CCN(Cc3cn[nH]c3-c3ccccc3)CC2)cc1,1,-7,0,14,-11,4
CC(=O)c1ccc(N2CCN(C(=O)c3cccs3)CC2)c(F)c1,-2,11,6,-18,12,-7
O=C(CSc1nnc(SCc2ccccc2)s1)NNC(=S)Nc1ccccc1,-2,-7,0,11,-16,29*
CCN(Cc1ccccc1)Cc1nnnn1Cc1ccccc1,-9,0,0,-3,-7,-2
CCOC(=O)N1CCC(NC(=O)c2ccccc2C(=O)O)CC1,-3,-5,0,11,-20,12
COCCNC(=O)C1CCCN(S(=O)(=O)c2c(C)noc2/C=C/c2cccs2)C1 (stereo not drawn),0,5,3,-7,0,-13
Cc1cc(C)cc(C(=O)OCC(=O)Nc2cccc(S(=O)(=O)NC3=NCCCCC3)c2)c1,-5,-1,2,3,-12,24*
CCC(C)C(CO)NCCCn1cnc2c(OC)ncnc21 (stereo not drawn),-1,-15,0,21*,11,-3
Cc1ccccc1S(=O)(=O)N1C[C@H]2CON(C)[C@H]2C[C@H]1c1cccc(-c2ccccc2)c1,-5,8,1,-20,34,-17
CNc1ccccc1C(=O)OCC(=O)N1CCc2ccccc2C1,-3,4,2,-10,10,5
O=[N+]([O-])c1ccc(COc2ccc(CNc3ccccc3)cc2)cc1,-10,-23,10,26*,14,-3
Nc1nc(Nc2cccc(F)c2)nc(NCCO)c1[N+](=O)[O-],-3,10,15*,-9,19,-12
Cc1cc(C(=O)N(C)CC2CCCN(CCc3ccc(F)cc3)C2)c(C)o1 (stereo not drawn),-7,-17,0,19,10,-7
CCC(=O)c1ccc(OCC(=O)N(Cc2nnc(-c3ccccc3Cl)o2)C2CC2)cc1,-6,5,3,-10,15,-11
Cc1ccc(C)c(Cn2nnc(C(=O)Nc3ccc4c(c3)OCCO4)c2N)c1,28*,5,14,8,-25,19
C=C(C)COc1ccc(-c2n[nH]c(C)c2-c2ccc(OC)c(OC)c2)c(O)c1,0,8,-1,-7,-12,55*
Cn1c(=O)c2nc(SCc3ccccc3)n(C)c2n(C)c1=O,-1,1,0,-6,-4,-11
Cc1c(C(=O)NCc2ccc([N+](=O)[O-])cc2)sc(=O)n1Cc1ccc2c(c1)OCO2,19*,-17,11,7,13,-6
Cc1ccc(/C=N/Nc2nc(C)cc(C)n2)cc1,-2,17,0,-15,4,-5
CN(c1ccccc1C(=O)Nc1ccccc1C(=O)NCc1ccco1)S(C)(=O)=O,1,12,0,-3,-8,35*
Cc1ccc(N/C(N)=N/c2nc(C)cc(C)n2)cc1,-5,-7,9,-6,0,-3
SMILES,M1 ag,CHRM1 PAM,CHO-K1 Ca ag,CHRM1 antagonist,CHO-K1 Ca PAM,CHO-K1 Ca antag
CN(C)c1ccc(CN(C(=O)COc2ccccc2)C2CCS(=O)(=O)C2)cc1 (stereo not drawn),-2,10,0,-3,8,27*
CC1CCCCN1C/C=C/c1ccccc1[N+](=O)[O-] (stereo not drawn),-7,-23,1,86*,15,-7
COc1ccccc1C(=O)NCCC(=O)NNC(=O)Cn1ccc(C(F)(F)F)n1,1,11,0,-11,-3,3
CCN1C(=O)CC(c2ccc(OC(C)C)cc2)C1=O (stereo not drawn),-3,7,2,-6,22,-6
c1ccc(SC23CCCCN(CCC2)C32OCCO2)cc1 (stereo not drawn),x,x,2,x,22,-27
CN(CC(=O)Nc1cccc(S(=O)(=O)N2CCOCC2)c1)CC(=O)Nc1ccc(Cl)c(C(F)(F)F)c1,-2,-14,6,42*,-25,7
CCCc1nc2oc3c(Cl)ncnc3c2c2c1CCCC2,-7,-24,0,52*,19,-6
O=C(NCC1CCCO1)C1CCN(C2CCN(CCCC3CCCC3)CC2)CC1 (stereo not drawn),-11,9,0,-3,7,4
CCN1C(=O)[C@H]2[C@H]3CN=C(SCc4ccc(C(=O)OC)cc4)N3[C@@](C)(C(=O)OC)[C@H]2C1=O,-4,-1,1,2,-1,-3
C#CCN1C=C(C(=O)OCC)C(C)N(Cc2ccccc2I)S1(=O)=O (stereo not drawn),-6,-4,0,-1,-2,2
Cc1nc(NC(=O)CSc2nnc(C3CC3)n2N)c(Cl)cc1Cl,-1,-4,0,10,-2,-12
COCCNc1nc(N)c([N+](=O)[O-])c(NCc2ccccc2)n1,-1,8,2,-2,-5,-15
CNc1snc(C)c1C(=O)OCC(=O)c1ccc(Cl)cc1,-1,-15,12,35*,-8,16
CCCC(O)(CCN1CCCCC1)c1ccc(OCC)cc1 (stereo not drawn),-12,-16,1,16,-5,5
CCCCc1cc(=O)oc2cc(OC(C)C(=O)NCCN3CCOCC3)c(Cl)cc12 (stereo not drawn),0,13,1,5,2,-6
CCc1nc2ccc(C(=O)NCCCn3ccnc3)cn2c1N(CC)C(=O)NCCc1ccccc1,-4,5,0,-11,6,-2
CC(=NNc1nc2ccccc2o1)c1ncccn1,-2,-1,3,14,-3,31*
Cc1ccc(CN2CC(C(=O)N3CCN(c4ccccc4O)CC3)CC2=O)cc1 (stereo not drawn),-2,7,1,-15,13,-11
COc1ccc(N/N=C(\C#N)C(=N)SCc2ccccc2)cc1,4,2,18*,-2,8,-14
Cc1ccccc1C1c2[nH]c3ccccc3c2CCN1Cc1cccn1-c1ncccn1 (stereo not drawn),-6,-26,0,66*,-14,-4
